Values joined by “and” are separate entries in the source; they are usually repeats but may differ in a detail not shown here. Equal entries are not always repeated. Results filed as inconclusive are left out. A call without a number means that no potency is given here. A structure can be active in one record and inactive in another. Active and inactive are the calls of the source. Calls come from the whole dose curve; as a rule, active = well fitted curve in the direction sought with a large enough effect in the repeat runs; inconclusive = weak or mixed curves; inactive = no such curve, though single readings can be large; an effect the other way counts as inactive or inconclusive.
Key:
[1] = target: Cytochrome P450 1A2 (Homo sapiens) (UniProt P05177); assay: Cytochrome P450 Family 1 Subfamily A Member 2 (CYP1A2) small molecule antagonists: luciferase reporter qHTS assay (AID 1671199); note: potency is the fitted concentration of half-maximal effect
Sequence of Cytochrome P450 1A2 (Homo sapiens) (P05177 whole entry, looked up): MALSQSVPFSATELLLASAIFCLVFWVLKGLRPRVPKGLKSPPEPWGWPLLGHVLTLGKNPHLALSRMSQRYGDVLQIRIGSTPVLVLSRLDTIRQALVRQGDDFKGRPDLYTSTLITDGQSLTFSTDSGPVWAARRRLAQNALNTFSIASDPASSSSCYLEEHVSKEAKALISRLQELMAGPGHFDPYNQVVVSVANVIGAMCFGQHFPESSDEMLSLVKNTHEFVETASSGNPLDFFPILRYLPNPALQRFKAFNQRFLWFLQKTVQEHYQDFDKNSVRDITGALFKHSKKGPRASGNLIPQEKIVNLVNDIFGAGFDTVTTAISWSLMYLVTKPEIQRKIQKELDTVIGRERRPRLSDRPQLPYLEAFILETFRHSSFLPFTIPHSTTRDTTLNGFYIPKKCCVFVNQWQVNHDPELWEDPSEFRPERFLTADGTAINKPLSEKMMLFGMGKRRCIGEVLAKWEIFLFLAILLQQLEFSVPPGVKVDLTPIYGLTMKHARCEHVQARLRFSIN
Outline: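 Human CYP1A2 activity measured with a P450-Glo proluciferin substrate; compounds in DMSO preincubated 10 min at room temperature with enzyme-substrate mix, then NADPH regeneration system added for 1 h. Luciferin detection reagent, 20 min, luminescence read.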

[2] = target: Cytochrome P450 3A4 (Homo sapiens) (UniProt P08684); assay: Cytochrome P450 Family 3 Subfamily A Member 4 (CYP3A4) small molecule antagonists: luciferase reporter qHTS assay (AID 1671201); note: potency is the fitted concentration of half-maximal effect
Sequence of Cytochrome P450 3A4 (Homo sapiens) (P08684 whole entry, looked up): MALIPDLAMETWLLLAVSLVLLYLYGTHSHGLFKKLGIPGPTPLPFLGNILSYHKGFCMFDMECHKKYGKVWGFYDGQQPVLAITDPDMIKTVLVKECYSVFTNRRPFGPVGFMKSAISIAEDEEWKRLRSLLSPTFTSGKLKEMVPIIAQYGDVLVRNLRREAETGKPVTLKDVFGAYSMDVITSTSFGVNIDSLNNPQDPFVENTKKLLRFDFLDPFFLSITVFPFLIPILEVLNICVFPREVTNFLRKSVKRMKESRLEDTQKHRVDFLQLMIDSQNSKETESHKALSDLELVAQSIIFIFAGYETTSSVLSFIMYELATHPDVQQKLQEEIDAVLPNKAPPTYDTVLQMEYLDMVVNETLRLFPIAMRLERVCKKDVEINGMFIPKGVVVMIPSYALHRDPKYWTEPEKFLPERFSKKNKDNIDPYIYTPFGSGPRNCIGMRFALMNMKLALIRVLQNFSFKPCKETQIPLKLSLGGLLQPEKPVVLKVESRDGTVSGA
Outline: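 qHTS, 1536-well. CYP3A4 + proluciferin substrate, cpd 10 min RT → NADPH regen 1 h RT → detection reagent 20 min → luminescence (RLU). Ketoconazole positive control.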

[3] = target: Voltage-gated inwardly rectifying potassium channel KCNH2 (Homo sapiens) (UniProt Q12809); assay: Human Ether-a-go-go-Related Gene (hERG) channel small molecule antagonists: fluorescence cell-based qHTS assay (AID 1671200);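 note: hERG-expressing U2OS cells given a thallium stimulus after FluxOR II dye loading; series mostly up to about 77 µM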
Sequence of Voltage-gated inwardly rectifying potassium channel KCNH2 (Homo sapiens) (Q12809 whole entry, looked up): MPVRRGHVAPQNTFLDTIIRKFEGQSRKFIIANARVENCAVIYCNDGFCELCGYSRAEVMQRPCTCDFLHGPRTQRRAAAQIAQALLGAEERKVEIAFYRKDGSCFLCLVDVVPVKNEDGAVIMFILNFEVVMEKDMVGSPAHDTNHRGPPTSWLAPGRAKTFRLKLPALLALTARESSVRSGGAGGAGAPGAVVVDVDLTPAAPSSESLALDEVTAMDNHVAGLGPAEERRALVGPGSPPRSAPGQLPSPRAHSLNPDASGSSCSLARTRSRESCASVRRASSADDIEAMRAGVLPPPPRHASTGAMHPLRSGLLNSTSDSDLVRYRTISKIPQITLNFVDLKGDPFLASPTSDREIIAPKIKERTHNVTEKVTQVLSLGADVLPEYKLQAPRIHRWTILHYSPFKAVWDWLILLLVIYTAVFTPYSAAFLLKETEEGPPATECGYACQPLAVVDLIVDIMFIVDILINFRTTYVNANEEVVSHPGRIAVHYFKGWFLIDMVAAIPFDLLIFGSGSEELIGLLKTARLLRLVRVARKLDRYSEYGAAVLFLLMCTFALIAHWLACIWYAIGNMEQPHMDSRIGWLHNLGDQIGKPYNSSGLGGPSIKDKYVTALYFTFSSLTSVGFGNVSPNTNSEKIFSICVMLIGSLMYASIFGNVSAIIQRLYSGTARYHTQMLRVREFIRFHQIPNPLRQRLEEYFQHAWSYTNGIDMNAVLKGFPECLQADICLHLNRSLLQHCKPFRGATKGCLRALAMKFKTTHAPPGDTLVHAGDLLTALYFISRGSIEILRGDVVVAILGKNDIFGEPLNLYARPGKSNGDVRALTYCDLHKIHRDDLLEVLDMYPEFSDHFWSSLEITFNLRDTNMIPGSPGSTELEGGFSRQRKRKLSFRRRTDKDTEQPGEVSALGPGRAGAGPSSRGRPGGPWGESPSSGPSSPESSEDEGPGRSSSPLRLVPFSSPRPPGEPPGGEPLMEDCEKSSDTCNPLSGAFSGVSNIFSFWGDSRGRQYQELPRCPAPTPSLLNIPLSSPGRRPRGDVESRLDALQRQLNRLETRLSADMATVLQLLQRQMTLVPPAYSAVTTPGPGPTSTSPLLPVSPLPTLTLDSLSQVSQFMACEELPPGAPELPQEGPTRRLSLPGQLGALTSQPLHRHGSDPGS
Outline: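 Fluorescence at 540 nm emission (480 nm excitation) was recorded kinetically for 2 min at 1-second intervals once the thallium-containing stimulus reached cells previously loaded with FluxOR II dye.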
Note: nearly all actives have a fitted effect of over 50% in size.

SMILES	Potency [1]	Potency [2]	Potency [3]
[O-][Cl+2]([O-])O	inactive	inactive	
O=C(NC(=O)c1c(F)cccc1F)Nc1cc(Cl)c(OC(F)(F)C(F)C(F)(F)F)cc1Cl (centres undefined)		inactive	inactive
CN=C=S		inactive	inactive
CN(C)N=O	inactive	inactive	
O=[N+]([O-])c1ccc(Oc2ccc(Cl)cc2Cl)cc1	31.9 µM (active) and 22.4 µM (active)	inactive	
CC(Br)C(=O)O (centres undefined)		inactive	inactive
CCc1cccc(C)c1N(C(=O)CCl)C(C)COC (centres undefined)		inactive	inactive
[N-]=[N+]=[N-]		inactive	inactive
CC(Oc1ccc(Cl)cc1Cl)C(=O)O (centres undefined)	inactive	inactive	
CCOP(OCC)OCC	inactive	inactive	
CC(=O)C=C(C)C		inactive	inactive
CC(C#N)CCC#N (centres undefined)	inactive	inactive	
CC(C)(C)OOC(C)(C)C		inactive	inactive
CC(C)OC(=O)Nc1cccc(Cl)c1	9.89 µM (active) and 8.94 µM (active)	inactive	inactive
Nc1ccccc1C(=O)O	40.1 µM (active) and inactive	inactive	
Nc1c(Cl)c(Cl)nc(C(=O)O)c1Cl		inactive	inactive
Clc1ccc(Cl)cc1	inactive	inactive	
CC(C)NC(=O)N1CC(=O)N(c2cc(Cl)cc(Cl)c2)C1=O	12.6 µM (active)	inactive	inactive
CCOP(=S)(OCC)SCCSCC	26 µM (active) and 7.57 µM (active)	4.12 µM (active) and 3.8 µM (active)	
O=c1ccc(=O)[nH][nH]1	inactive	inactive	
Cn1cc(-c2ccccc2)c(=O)c(-c2cccc(C(F)(F)F)c2)c1	19.5 µM (active) and 17.8 µM (active)	12.3 µM (active) and 12.6 µM (active)	
CN(C)[C@@H]1C(=O)C(C(N)=O)=C(O)[C@@]2(O)C(=O)C3=C(O)c4c(O)cccc4[C@@](C)(O)[C@H]3C[C@@H]12		inactive	inactive
O=C(O)c1ccccn1	inactive	inactive	
COCCl	20.1 µM (active)	inactive	
Nc1ccc(Cc2ccc(N)cc2)cc1	39.3 µM (active) and 35.6 µM (active)	6.99 µM (active) and 3.99 µM (active)	
c1ccc2c(c1)oc1ccccc12	inactive and 10 µM (active)	inactive	
CCNc1nc(NC(C)(C)C)nc(SC)n1	7.01 µM (active) and 7.96 µM (active)	inactive	
Nc1ccc(Oc2ccc(N)cc2)cc1	inactive	18.1 µM (active) and inactive	inactive

Reference: PubChem BioAssay (Tox21)
